About 300 (9.4%) of roughly 3,200 compounds showed activity. What follows is part of a selection rich in actives, with near analogues and random picks from the rest.
Test system: A673/TR/shEF
Experiment: cell viability (LOESS-normalised, relative to median of negative controls) (log2 ratio); higher = more viable cells (less compound effect), active = hit call of the paper (over 3 MAD below the median)
Conditions: treatment time: 72 h
Outline: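 Doxycycline, present or absent from 24 h before compounds, was used to induce EWS-FLI1 shRNA knockdown in A673/TR/shEF Ewing sarcoma cells at 1,500 per well in 384-well plates. Cells then received library compounds at two or more concentrations, or DMSO controls, for three days. Viability was measured by CellTiter-Glo luminescence on an Envision reader, and per-plate LOESS correction, division by the negative-control median and log2 transformation followed.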

[1] = 0.25 µM, library screen: screen1, EWS-FLI1 expression: high (no doxycycline)
[2] = 0.25 µM, library screen: screen1, EWS-FLI1 expression: low (doxycycline-induced shRNA knockdown)
[3] = 2.5 µM, library screen: screen1, EWS-FLI1 expression: high (no doxycycline)
[4] = 2.5 µM, library screen: screen1, EWS-FLI1 expression: low (doxycycline-induced shRNA knockdown)
[5] = 0.103 µM, library screen: screen3, EWS-FLI1 expression: high (no doxycycline)
[6] = 0.103 µM, library screen: screen3, EWS-FLI1 expression: low (doxycycline-induced shRNA knockdown)
[7] = 0.308 µM, library screen: screen3, EWS-FLI1 expression: high (no doxycycline)
[8] = 0.308 µM, library screen: screen3, EWS-FLI1 expression: low (doxycycline-induced shRNA knockdown)
[9] = 0.926 µM, library screen: screen3, EWS-FLI1 expression: high (no doxycycline)
[10] = 0.926 µM, library screen: screen3, EWS-FLI1 expression: low (doxycycline-induced shRNA knockdown)
[11] = 2.8 µM, library screen: screen3, EWS-FLI1 expression: high (no doxycycline)
[12] = 2.8 µM, library screen: screen3, EWS-FLI1 expression: low (doxycycline-induced shRNA knockdown)
[13] = 8.3 µM, library screen: screen3, EWS-FLI1 expression: high (no doxycycline)
[14] = 8.3 µM, library screen: screen3, EWS-FLI1 expression: low (doxycycline-induced shRNA knockdown)
[15] = 25 µM, library screen: screen3, EWS-FLI1 expression: high (no doxycycline)
[16] = 25 µM, library screen: screen3, EWS-FLI1 expression: low (doxycycline-induced shRNA knockdown)
[17] = 0.25 µM, library screen: screen2, EWS-FLI1 expression: high (no doxycycline)
[18] = 0.25 µM, library screen: screen2, EWS-FLI1 expression: low (doxycycline-induced shRNA knockdown)
[19] = 2.5 µM, library screen: screen2, EWS-FLI1 expression: high (no doxycycline)
[20] = 2.5 µM, library screen: screen2, EWS-FLI1 expression: low (doxycycline-induced shRNA knockdown)
[21] = 0.025 µM, library screen: screen1, EWS-FLI1 expression: high (no doxycycline)
[22] = 0.025 µM, library screen: screen1, EWS-FLI1 expression: low (doxycycline-induced shRNA knockdown)
[23] = 25 µM, library screen: screen1, EWS-FLI1 expression: high (no doxycycline)
[24] = 25 µM, library screen: screen1, EWS-FLI1 expression: low (doxycycline-induced shRNA knockdown)

Measured: cell viability (log2)

Cc1cn2c(=O)c3ccccc3nc2nc1Nc1ccccc1C(=O)O
inactive: [1] 0.138 | [2] 0.0987 | [3] 0.0749 | [4] 0.0532

O=C1C=CC2=C3c4cc(O)c(O)cc4CC3(O)COC2=C1 (stereo not drawn)
inactive: [1] 0.163 | [2] 0.195 | [3] 0.225 | [4] 0.28

COc1ccc(C2COc3c(ccc(O)c3OC)C2)c(OC)c1O (stereo not drawn)
inactive: [1] 0.108 | [2] 0.0205 | [3] 0.0667 | [4] -0.00772

COc1cc(OC)c2c(=O)c(-c3ccccc3)coc2c1
inactive: [1] 0.0176 | [2] 0.0621 | [3] 0.0815 | [4] 0.1

CS(=O)(=O)CCNCc1ccc(-c2ccc3ncnc(Nc4ccc(OCc5cccc(F)c5)c(Cl)c4)c3c2)o1
inactive: [5] 0.145 | [6] 0.0528 | [7] 0.146 | [8] 0.112 | [9] 0.139 | [10] 0.114 | [11] 0.0651 | [12] 0.113 | [13] 0.0899 | [14] 0.0389 | [15] 0.0387 | [16] 0.0962

COc1cc2ncnc(Nc3ccc(F)c(Cl)c3)c2cc1OCCCN1CCOCC1
inactive: [5] 0.066 | [6] 0.0855 | [7] 0.103 | [8] 0.0493 | [9] 0.114 | [10] 0.0535 | [11] 0.136 | [12] 0.0991 | [13] 0.00987 | [14] 0.0751 | [15] -0.0152 | [16] 0.0721

CN(C)C/C=C/C(=O)Nc1cc2c(Nc3ccc(F)c(Cl)c3)ncnc2cc1O[C@H]1CCOC1
active: [15] -1.35 | [16] -1
inactive: [5] -0.033 | [6] 0.00738 | [7] -0.0507 | [8] -0.00854 | [9] 0.0161 | [10] -0.000186 | [11] 0.00307 | [12] -0.0241 | [13] -0.0486 | [14] -0.0662

C=CC(=O)Nc1cc2c(Nc3ccc(F)c(Cl)c3)ncnc2cc1OCCCN1CCOCC1
inactive: [5] 0.0394 | [6] 0.0254 | [7] -0.016 | [8] 0.0224 | [9] -0.0215 | [10] -0.0107 | [11] -0.0981 | [12] -0.0776 | [14] -0.0307
active: [13] -0.188 | [15] -0.199 | [16] -0.281

COc1cc2c(N3CCN(C(=O)Nc4ccc(OC(C)C)cc4)CC3)ncnc2cc1OCCCN1CCCCC1
inactive: [5] -0.0129 | [6] -0.0538 | [7] -0.0428 | [8] -0.0392 | [9] -0.0343 | [10] -0.0604 | [11] 0.0597 | [12] 0.0175 | [13] 0.0441 | [14] 0.0441 | [15] -0.0915 | [16] 0.0601

COc1cc2c(Nc3ccc(Br)cc3F)ncnc2cc1OCC1CCN(C)CC1
inactive: [5] -0.0043 | [6] 0.0398 | [7] -0.0447 | [8] 0.068 | [9] 0.0443 | [10] 0.0503 | [11] -0.0379 | [12] 0.00456 | [13] -0.00527 | [14] -0.0123 | [15] -0.0986 | [16] -0.0825

CCCCCCCCCCCCCCCC(=O)NCC(COP(=O)([O-])OCC[N+](C)(C)C)OCC (stereo not drawn)
inactive: [17] 0.198 | [18] 0.0364 | [19] 0.0761 | [20] -0.0192

COc1ccc(C(=O)c2ccccc2)c(O)c1O
inactive: [1] 0.123 | [2] 0.143 | [3] 0.244 | [4] 0.216

COc1ccc2c(c1)c(CC(=O)Nc1ccc(NC(C)=O)cc1)c(C)n2C(=O)c1ccc(Cl)cc1
inactive: [17] -0.0274 | [18] 0.0874 | [19] 0.0757 | [20] 0.214

CCCN(CCC)CCc1cccc2c1CC(=O)N2
active: [17] -0.0806 | [18] -0.203 | [19] -3.18 | [20] -2.79

CCN1C(=O)/C(=C/c2c(N3CCN(C)CC3)nc3ccccn3c2=O)SC1=S
inactive: [1] 0.0782 | [2] 0.0798 | [3] 0.126 | [4] 0.0777

COc1ccc(-c2nn(-c3ccccc3)cc2C=O)cc1[N+](=O)[O-]
inactive: [1] 0.000395 | [2] 0.0393 | [3] 0.0878 | [4] 0.0816

O=C(Nc1ccccn1)c1cc(-c2ccccc2)nc2ccccc12
inactive: [1] 0.083 | [2] -0.00975 | [3] 0.0888 | [4] -0.0311

Cc1cc2ncc(-c3ccccc3)nc2cc1C
active: [3] -0.0894 | [23] -0.147
inactive: [21] 0.21 | [22] 0.0761 | [1] 0.265 | [2] 0.0996 | [4] 0.141 | [24] 0.0902

C=C(c1ccccc1)c1cc(O)c(OC)cc1O
inactive: [1] -0.0139 | [2] -0.00424 | [3] 0.0356 | [4] 0.0603

COc1ccccc1N(C(N)=O)c1nc(-c2cccnc2)nc2ccccc12
inactive: [17] 0.155 | [18] 0.0439 | [19] 0.275 | [20] 0.0633

COc1cc2ncc(-c3ccccc3)nc2cc1OC
active: [23] -0.157
inactive: [21] 0.165 | [22] -0.00441 | [1] 0.202 | [2] 0.0199 | [17] 0.139 | [18] 0.0671 | [3] -0.0715 | [4] 0.188 | [19] 0.212 | [20] 0.201 | [24] 0.175

CC1=C(C(=O)OCC2CCCO2)C(c2coc3ccccc3c2=O)C2=C(CCCC2=O)N1 (stereo not drawn)
inactive: [1] 0.0728 | [2] 0.022 | [3] 0.00147 | [4] 0.0061

COc1ccc2c(c1)OC1CC1(c1ccccc1OC)C2=O (stereo not drawn)
inactive: [1] 0.0685 | [2] 0.0535 | [3] 0.0294 | [4] 0.0412

COc1ccc(OC)c(CN2CCN(Cc3ccco3)CC2)c1
inactive: [1] 0.136 | [2] 0.00829 | [3] 0.0712 | [4] 0.0546

C=C1C[C@]23C[C@@]1(O)CC[C@H]2[C@@]12C=C[C@H](O)C(C)(C(=O)O1)[C@H]2[C@@H]3C(=O)O
inactive: [1] 0.0797 | [2] -0.049 | [3] 0.109 | [4] 0.00256

CC(C)C[C@H](NC(=O)[C@H](Cc1ccccc1)NC(=O)c1cnccn1)B(O)O
inactive: [6] -0.0845
active: [5] -0.242 | [7] -2.56 | [8] -0.914 | [9] -3.95 | [10] -1.75 | [11] -4.24 | [12] -4.06 | [13] -4.26 | [14] -3.84 | [15] -4.26 | [16] -4.16

CC(C)C[C@H](NC(=O)[C@H](O)[C@H](N)Cc1ccccc1)C(=O)O
inactive: [17] 0.14 | [18] 0.0402 | [19] 0.0931 | [20] 0.0118

CC(C)C[C@H](NC(=O)[C@@H](O)[C@H](N)Cc1ccccc1)C(=O)O
inactive: [17] 0.185 | [18] -0.00499 | [19] 0.106 | [20] 0.0581

O=C(Nc1ccccc1Cl)C1c2ccccc2Oc2ccccc21
inactive: [1] 0.0923 | [2] 0.0427 | [3] 0.118 | [4] 0.00942

COC1CCC2(C)C(CCC3C2CCC2(C)C(C(C)CCCC(C)C)CCC32)C1 (stereo not drawn)
inactive: [1] -0.00918 | [2] 0.0236 | [3] 0.0903 | [4] 0.091

CCCCCCCCCC(=O)NC(CN1CCOCC1)C(O)c1ccccc1 (stereo not drawn)
active: [17] -0.53 | [18] -0.533 | [19] -1.39 | [20] -2.57

CCCCOc1ccc(OCCCN2CCOCC2)cc1
inactive: [1] 0.172 | [2] 0.0279 | [3] 0.124 | [4] 0.0578

CCN1CCCC(OC(=O)C(c2ccccc2)c2ccccc2)C1 (stereo not drawn)
inactive: [1] 0.0616 | [2] 0.0736 | [3] 0.223 | [4] -0.0423

Cc1ccc(C(=O)NCCSc2ccccn2)cc1
inactive: [1] 0.109 | [2] 0.00816 | [3] 0.117 | [4] -0.0564

Cn1cnnc1SCC(=O)N1c2ccccc2C(C)(c2ccccc2)CC1(C)C (stereo not drawn)
inactive: [1] 0.078 | [2] 0.058 | [3] 0.127 | [4] 0.198

C[C@@H]1CC[C@H]2[C@](C)(CO)[C@@H](O)CC[C@]2(C)[C@@]12CC[C@@](CO)(CCO)O2
inactive: [1] 0.0457 | [2] -0.0603 | [3] 0.0942 | [4] 0.112

CC(C)(C)c1onc(OCP(=O)(O)O)c1CC(N)C(=O)O (stereo not drawn)
inactive: [17] -0.0656 | [18] 0.0767 | [19] 0.0137 | [20] 0.0837

N=C1C=CC(=C(c2ccc(N)cc2)c2ccc(N)cc2)C=C1
active: [1] -0.412 | [2] -0.563 | [3] -3.76 | [4] -3.35

CCOC(=O)c1ccc(N)cc1
inactive: [1] 0.113 | [2] 0.151 | [3] 0.0778 | [4] 0.18

N=C(N)c1ccc(N)cc1
inactive: [17] 0.132 | [18] 0.0859 | [19] 0.0987 | [20] 0.121

Source: the supplement of paper PMC6089552
